Results published in PubChem BioAssay AID1851 (National Center for Advancing Translational Sciences (NCATS), 2009).
Screen size: about 16,000 compounds; about 5,100 (32%) were called active. Inconclusive results (about 25%) are left out. This is one part of the list. Unmarked numbers belong to inactive results. Calls come from the whole dose curve; as a rule, active = well fitted curve in the direction sought with a large enough effect; inconclusive = small, poorly fitted or top-dose-only effect, or effect the other way; inactive = no such curve, though single readings can be large or run the other way.

What follows are molecules tested against Cytochrome P450 3A4 (Homo sapiens) (UniProt P08684) (assay: Cytochrome panel assay with activity outcomes). Details: recombinant CYP, pro-luciferin dealkylation, luminescence, p450-cyp3a4; series mostly up to 57.1 µM.
% is set by controls: 0 for no effect and ±100 for the full control effect.

Chain of Cytochrome P450 3A4 (Homo sapiens) (P08684 whole entry, looked up): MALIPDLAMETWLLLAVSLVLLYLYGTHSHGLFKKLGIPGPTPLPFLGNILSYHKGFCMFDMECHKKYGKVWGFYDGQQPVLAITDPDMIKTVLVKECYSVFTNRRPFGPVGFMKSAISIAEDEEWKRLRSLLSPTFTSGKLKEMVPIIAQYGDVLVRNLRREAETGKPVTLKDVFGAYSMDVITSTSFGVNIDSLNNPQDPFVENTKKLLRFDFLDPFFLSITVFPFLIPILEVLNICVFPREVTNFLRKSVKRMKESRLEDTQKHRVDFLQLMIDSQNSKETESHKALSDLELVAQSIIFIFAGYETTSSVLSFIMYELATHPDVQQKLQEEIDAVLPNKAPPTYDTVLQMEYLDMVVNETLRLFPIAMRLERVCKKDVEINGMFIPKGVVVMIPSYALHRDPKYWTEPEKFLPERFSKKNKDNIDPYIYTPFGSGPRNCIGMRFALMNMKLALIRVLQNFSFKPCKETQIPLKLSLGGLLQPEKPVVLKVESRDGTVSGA

Compound | AC50 | activity, negative = inhibition
CCn1c(=O)cc(SCC(=O)Nc2cc(OC)c(OC)c(OC)c2)c2ccccc21 | 5.01 µM (active) | 
Cc1cc(SCC(=O)c2ccccc2)nc(SCC(=O)c2ccccc2)n1 | 2.82 µM (active) | 
O=P(O)(CCP(=O)(O)c1ccccc1)c1ccccc1 |  | -3.78% [at 11.4 µM]
CC(C)c1cccc2nc3c(c([Si](C)(C)C)c12)Cn1c-3cccc1=O | 10 µM (active) | 
CNC(=S)NNC(=O)COc1ccccc1C | inactive | 
CC(=O)CC(=O)Nc1ccc2ccccc2c1 |  | -28.5% [at 11.4 µM]
O=C(NC1CCCc2ccccc21)c1ccc(=O)[nH]c1 (stereo not drawn) |  | 10.9% [at 2.29 µM]
Cc1ccc(S(=O)(=O)CCCS(=O)(=O)c2ccc(C)cc2)cc1 | 12.6 µM (active) | 
O=C1c2ccccc2C(=O)N1CCCCN(C(=O)c1cccc([N+](=O)[O-])c1)c1ccc(Cl)cc1 | 11.2 µM (active) | 
CN(C)C(=C(C#N)C#N)N1CCN(c2ccc(Cl)c(Cl)c2)CC1 | 8.91 µM (active) | 
C(=C1/CCCC2=C1Nc1ncnn1C2c1ccccc1)/c1ccccc1 (stereo not drawn) | inactive | 
COCC(=O)N1CCC[C@@]2(CCN(C(=O)Nc3ccccc3)C2)C1 | inactive | 
O=C(O)c1ccccc1Nc1ccccc1 | inactive | 
CN(C)c1ncc2nc(-c3ccccc3)c(=O)n(C3CC3)c2n1 | inactive | 
CCOC(=O)C(=Cc1ccc(F)cc1)C(=O)OCC | inactive | 
O=C(O)CC[C@]1(C(=O)O)CCC(=O)c2ccccc21 |  | -0.615% [at 11.4 µM]
CCCC[C@@H]1C[C@H]1C(NC(=O)c1ccccc1)c1ccc(Cl)cc1 (stereo partly drawn) | 3.98 µM (active) | 
COc1cc(C(=O)OC(C)C(=O)Nc2ccc3c(c2)OCO3)ccc1OCc1c(C)noc1C (stereo not drawn) | 0.631 µM (active) | 
CCOC(=O)C(C)Sc1nnc(CNC(=O)c2ccc(OC)cc2)n1C1CCCCC1 (stereo not drawn) | 0.891 µM (active) | 
O=S(Cc1ccccc1)CC(O)(c1ccccc1)c1ccccc1 (stereo not drawn) | inactive | 
O=C(COC(=O)c1cccnc1)c1ccc(Cl)c(Cl)c1 | 0.562 µM (active) | 
CC(=O)OC[C@@H]1O[C@@H](O/N=C2/C[C@@H](O)[C@@H](O)[C@@H]3[C@@H]4C(=O)N(C(C)(C)C)C(=O)[C@H]4CC[C@H]23)[C@H](OC(C)=O)[C@H](OC(C)=O)[C@@H]1OC(C)=O |  | -17.4% [at 11.4 µM]
Nc1ccc(S(=O)(=O)Nc2cnc3ccccc3n2)cc1 |  | -8.37% [at 11.4 µM]
CC(C)CC1CC(=O)OC1(C)C(=O)CSc1nc2ccccc2s1 (stereo not drawn) | 15.8 µM (active) | 

Compound | AC50 | activity, negative = inhibition
CO[C@]1(C2=NCCN2)COc2ccccc2O1 | inactive | 
CCN(CC)CCOC(=O)c1ccc(N)cc1 | inactive | 
COC(=O)C1=C(CSc2nncn2C)NC(=O)NC1c1ccc(F)cc1 (stereo not drawn) | inactive | 
COC(=O)[C@@]1(Cc2ccccc2)[C@H]2c3cc(C(=O)N4CCCC4)n(Cc4ccc(C)o4)c3C[C@H]2CN1C(=O)c1ccccc1 | 2 µM (active) | 
CCCCN(CC)C(=O)Cc1ccccc1OC | 15.8 µM (active) | 
CC[n+]1c(P(=O)([O-])c2ccccc2)[nH]c2ccccc21 |  | -3.39% [at 2.29 µM]
CC(C)NCC[C@@H](O)c1cc2ccccc2o1 |  | -4.13% [at 11.4 µM]
COc1cccc(C(=O)N(Cc2ccccc2)Cc2cc3cc4c(cc3[nH]c2=O)OCCO4)c1 | 3.98 µM (active) | 
OC[C@H]1NC[C@H](O)[C@@H](O)[C@H]1O | inactive | 
CS(=O)(=O)Nc1cccc(-c2ccc3ncnc(NCc4cccnc4)c3c2)c1 | 0.398 µM (active) | 
N[C@@H](Cc1cccc([N+](=O)[O-])c1)C(=O)O |  | -9.82% [at 11.4 µM]
COc1cc(C2C(=O)N(C3CCCC3)CC(=O)N2Cc2ccco2)ccc1OC(C)C (stereo not drawn) | 8.91 µM (active) | 
CN(C)Cc1ccccc1-c1ccc2ncnc(NCc3ccccc3)c2c1 | 15.8 µM (active) | 
COc1ccc(-n2c(=O)c(-c3ccc(Cl)cc3)nc3cnc(N4CCNCC4)nc32)cc1 | inactive | 
COC(=O)c1ccc(NC(=O)c2cc3sccc3n2C)cc1 | inactive | 
CN(C)C(=O)c1ccc(-c2cc(Nc3ccccc3)ncn2)cc1 | inactive | 
O=c1oc2cc(Oc3c([N+](=O)[O-])cc(C(F)(F)F)cc3[N+](=O)[O-])ccc2c2c1CCCC2 | 14.1 µM (active) | 
O=C(C[N+]1(c2ccccc2)CCOCC1)c1ccccc1 |  | -14.4% [at 11.4 µM]
CCNc1ncc2nc(-c3cccs3)c(=O)n(Cc3cccs3)c2n1 | 6.31 µM (active) | 
Cc1noc(C)c1-c1cc(N(C)Cc2ccco2)ncn1 | inactive | 
Oc1ccccc1C1Nc2cccc3cccc(c23)N1 | inactive | 
COC(=O)N/N=C\C=C\c1ccc2c(c1)OCO2 | inactive | 
C[C@H](c1ccccc1)N1C(=O)[C@H]2[C@@H]3[C@H](O)[C@H](O)CC(=O)[C@H]3CC[C@H]2C1=O |  | -18.1% [at 11.4 µM]
CS(=O)(=O)Nc1cccc(-c2nccc(Nc3ccc(F)cc3)n2)c1 | 10 µM (active) | 

Compound | AC50 | activity, negative = inhibition
COc1ccc(C2c3c(ncn(CCN4CCOCC4)c3=N)Oc3ccc4ccccc4c32)cc1OC (stereo not drawn) | 3.16 µM (active) | 
CCN(CC)c1ncnc2c1sc1nc(C)cc(C)c12 | 12.6 µM (active) | 
Cc1ccc(OCC(=O)Nc2ccccc2N2CCOCC2)c(C)c1 | 14.1 µM (active) | 
COc1ccc(NC(=O)N2CC[C@@]3(CCCN(C(C)=O)C3)C2)cc1 | inactive | 
Cc1cc(C=O)c(C)n1-c1ccc(NC2CCCC2)c([N+](=O)[O-])c1 | 4.47 µM (active) | 
COc1ccccc1N1CCN(c2nc(-c3ccccc3)cc(C(F)(F)F)n2)CC1 | inactive | 
CC(C)NC[C@@H](O)COc1ccc(COCCOC(C)C)cc1 | inactive | 
CN(C)c1oc(-c2ccccc2)nc1C#N | inactive | 
Nc1nc(Cl)nc2c1ncn2[C@@H]1O[C@@H](CO)[C@@H](O)[C@H]1O | inactive | 
C/C(=N/NS(=O)(=O)c1ccc(C)cc1)P(=O)(O)O |  | -8.75% [at 11.4 µM]
CCOC(=O)C1CCCN(C(=O)c2cc3nc(-c4ccc5c(c4)OCO5)cc(C(F)(F)F)n3n2)C1 (stereo not drawn) | 3.98 µM (active) | 
COc1ccc(C(=O)NNC(=O)Cc2ccc(-c3ccccc3)cc2)cc1OC | 6.31 µM (active) | 
FC(F)(F)c1ccccc1-c1nccc(N2CCNCC2)n1 | inactive | 
CCn1nnnc1SCC(=O)c1ccc2c(c1)OCCO2 | inactive | 
NCCCCCc1nnc(SCc2ccc(Cl)cc2Cl)o1 | 12.6 µM (active) | 
CC(C)(C)c1cc2c(O)c(c1)Cc1cc(C(C)(C)C)cc(c1O)Cc1cc(C(C)(C)C)cc(c1O)Cc1cc(C(C)(C)C)cc(c1O)Cc1cc(C(C)(C)C)cc(c1O)Cc1cc(C(C)(C)C)cc(c1O)Cc1cc(C(C)(C)C)cc(c1O)Cc1cc(C(C)(C)C)cc(c1O)C2 |  | -24.5% [at 11.4 µM]
Cc1ccc(CNC(=O)C2(NC(=O)Nc3ccc(C)cc3)CCCCC2)cc1 | 2.51 µM (active) | 
CC(C)CNC(=O)CCCc1c[nH]c2ccccc12 |  | 14.6% [at 2.29 µM]
COc1ccc(CNc2ncncc2-c2ccc3c(c2)OCO3)c(OC)c1 | 0.126 µM (active) | 
Cc1cccc(OCC(=O)N2CCC(N3CCCCCC3)CC2)c1 | inactive | 
O=C(Nc1ccccc1)[C@@]12C[C@@H]1/C(=N/O)c1ccccc1O2 | inactive | 
COc1ccc(C(=O)c2c[nH]c(C(=O)NCc3cccs3)c2)cc1 | inactive | 
Cn1c(N)c(N=Nc2ccc(S(N)(=O)=O)cc2)c(=O)n(C)c1=O |  | -14.9% [at 11.4 µM]
COc1ccc(C(=O)NCC(=O)OCc2cccc(Br)c2)cc1 | 7.94 µM (active) | 

Compound | AC50 | activity, negative = inhibition
O=c1c(-c2ccccc2)nc2cnc(N3CCOCC3)nc2n1C1CC1 | inactive | 
COc1ccc(NC(=O)c2ccc(-n3cccn3)nc2)c(OC)c1 | inactive | 
Cc1cc(=O)c2ccccc2[nH]1 | inactive | 
CCN(c1ccccc1)c1cc(NC)[n+](C)c(C)n1 | inactive | 
CN1CCN(CCCNC(=O)C2CCN(c3nnc(-n4cccc4)s3)CC2)CC1 | inactive | 
CCOc1ccc(C(=O)Nc2ccccc2N2CCCC2)cc1 |  | -11.9% [at 2.29 µM]
NNC(=O)Cc1cccnc1 | 3.16 µM (active) | 
COc1ccc(CN2C(=O)CN(C3CCCCCC3)C(=O)C2c2ccc(OC)c(OC)c2)cc1 (stereo not drawn) | 1.58 µM (active) | 
Fc1cccc(CSc2ncnc3c2ncn3[C@H]2CCCS2)c1 |  | -11.8% [at 11.4 µM]
Cc1ccc(S(=O)(=O)Nc2cc(=O)[nH]c3c2CCC3)cc1 | 3.16 µM (active) | 
COC(=O)c1c(-c2cc(OC)c(OC)c(OC)c2)c2ccnc(OCc3ncccn3)c2c(=O)n1Cc1ccnc(C)c1 | 15.8 µM (active) | 
Cc1ccc(Nc2nc(Cl)nc(N(C)C#N)n2)cc1 | 11.2 µM (active) | 
COc1ccc(C=NC(CO)C(O)c2ccc([N+](=O)[O-])cc2)cc1 (stereo not drawn) | 10 µM (active) | 
COc1cc(/C=C\c2ccc(OC)cc2OC)cc(OC)c1 | 15.8 µM (active) | 
CC(C)(O)c1cn(-c2nonc2N)nn1 | inactive | 
Cc1c(C(c2cccc([N+](=O)[O-])c2O)c2c(C)n(C)n(-c3ccccc3)c2=O)c(=O)n(-c2ccccc2)n1C | inactive | 
Cc1noc(C)c1-c1nc(NCCN2CCOCC2)c2ccccc2n1 | 12.6 µM (active) | 
N=c1n(CCN2CCOCC2)c2ccccc2n1CC(=O)c1ccc(Cl)c(Cl)c1 |  | 11.5% [at 2.29 µM]
COC(=O)[C@@]1(Cc2ccccc2)[C@H]2c3cc(C(=O)N4CCCC4)n(C)c3C[C@H]2CN1C(=O)c1ccccc1 | 3.98 µM (active) | 
CCOC(=O)CC(NC(=O)c1cccs1)c1ccc(OCC)cc1 (stereo not drawn) | inactive | 
CC(C)NC[C@@H](O)c1ccc(O)c2ncccc12 |  | -1.42% [at 11.4 µM]
